The record followed here is PubChem BioAssay.

A short description of experiment [1]: Her2 expression decrease, cell viability multiplex – SKBR3 breast tumor cells, AlphaScreen, ATP viability, primary screen (AID 461;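 active = Her2 level under about 52% in both replicate screens, with viability over 70% of control, limit read from the data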;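 for Her2 level: lower value means less Her2 protein in the cells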;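 for viability: percent of carrier control wells set as 100% viability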). The note with it: SKBR3 Her2 protein level, 18-24 h, measured here: SKBR3 viability, ATP luminescence, at 10 µM. Background: In Alpha technology, singlet oxygen from a donor bead excites a nearby acceptor bead.
Experiment [2] addresses Receptor tyrosine-protein kinase erbB-2 (Homo sapiens) (UniProt P04626). Described as above. Conditions: 18-24 h, at 10 µM, stronger effect = lower value.
The nature of experiment [3]: reduced viability of SK-BR-3 breast cancer cells – cell-based, 24 h, human, pilot screen (AID 572;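 active = viability at or below 10% of carrier control in both of two separate runs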;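 note: compound exposure lasted between 18 and 24 h rather than exactly 24 h; 100% = carrier-treated control wells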). Conditions: SK-BR-3 viability, CellTiter-Glo luminescence, at 10 µM, stronger effect = lower value.
Experiment [4] can be described thus: HUVEC growth inhibition – cell-based, human, primary screen (AID 575).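 Note: 100% = median of untreated cell wells with 0.1% DMSO on each plate.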 The note with it: HUVEC proliferation, CellTiter-Glo luminescence, 72 h; at 10 µM; stronger effect = lower value. For orientation: Cellular ATP, detected with luciferase, serves as a proxy for viable cell number.
Experiment [5] is described as follows: H69AR cell proliferation blockers – human, duplicate replicates, primary screen (AID 580;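 active = viability at or under a set limit in both replicates, limit being median viability minus 3 SD, cut at about 48% in these data, passing the limit was not always enough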;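 note: 100% = mean luminescence of untreated wells and 0% = no signal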). The note with it: H69AR lung tumor cells viability, ATP luminescence, 72 h; at 10 µM; stronger effect = lower value.
A short description of experiment [6]: MRP1 drug-resistance reversers in H69AR cells – cell-based, doxorubicin co-treatment, pilot screen (AID 601;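 active = viability loss from added drug above about 55%, and viability with drug at most 40%, in both replicates, limit read from the data, passing the limit was not always enough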). The note with it: CellTiter-Glo, 72 h, at 10 µM; for differential viability (reversal): stronger effect = higher value.
The nature of experiment [7]: yeast transport mutant growth inhibition pilot in 384-well plates, post-Golgi transport modulator project (AID 636; in the data active = inhibition above about 31%). The note with it: absorbance 615 nm, about 18 h, stronger effect = higher value.
Experiment [8] is described as follows: growth suppression of yeast trafficking mutant, preliminary HTS, modulators of trafficking downstream of Golgi apparatus project, 1536-format plate, OD 615 nm (AID 637; in the data active = inhibition above about 30%). The note with it: yeast transport mutant growth, absorbance 615 nm, 18 h; stronger effect = higher value.
Experiment [9] can be described thus: S. cerevisiae growth inhibition in permissive medium (OD615), pilot counter-assay for S. cerevisiae lifespan shortening project, permissive growth control (AID 705;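 active = growth inhibition above 25% in both replicates, a cutoff set 3 SD above the mean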). The note with it: OD615, 24 h, at 10 µM, stronger effect = higher value.
Experiment [10] can be described thus: S. cerevisiae growth inhibition in restrictive medium, OD615, pilot screen, restrictive growth control, yeast lifespan reduction project (AID 706;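 active = growth inhibition above a set limit, 3 SD over mean compound inhibition, in both replicates, cut at about 43% in these data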;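 note: modified DeaD lifespan yeast strain shifted to restrictive glucose medium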). The note with it: OD615, 48 h, at 10 µM, stronger effect = higher value.
A short description of experiment [11]: doxorubicin toxicity protection in MRP-1 cells – H69AR cells, CellTiter-Glo, duplicate, MRP-1 activator project, pilot screen (AID 807;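 active = viability increase at or above a cutoff of the median across tested compounds plus 3 SD, cut at about 8.5% in these data, passing the limit was not always enough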;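 note: compound pretreatment 18-22 h then 72 h combined with doxorubicin; 0% = doxorubicin alone and 100% = vehicle without doxorubicin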). The note with it: H69AR viability with doxorubicin, CellTiter-Glo luminescence; at 10 µM; stronger effect = higher value.
Experiment [12] can be described thus: viability of HCT116 without oncogenic beta-catenin – human colon tumor cells, pilot screen (AID 823;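 active = cell viability at or below a set limit in both duplicate runs, the limit being the all-compound median minus 4 SD, cut at about 23% in these data, passing the limit was not always enough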;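 note: 0% = wells killed by 20 µM Hyamine and 100% = untreated DMSO cell wells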). The note with it: HCT116 beta-catenin knockout viability, CellTiter-Glo, 60 h; at 10 µM; stronger effect = lower value.
Experiment [13] is described as follows: viability of PTEN-null HCT116 cells – cell-based, HCT116 clonal line, CellTiter-Glo, pilot screen (AID 824;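 active = viability at or below 27.92% in each of two runs, the all-compound median minus 4 SD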;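 note: 0% = 20 µM Hyamine control and 100% = vehicle cell control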). Conditions: HCT116 PTEN-deleted viability, 60 h, at 10 µM, stronger effect = lower value.
Experiment [14] in a line: RAM pathway blockade in budding yeast – dse1pr::URA3 reporter, 5-FOA selection, pilot screen (AID 869;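 active = inhibition over a set limit, the all-compound mean plus 3 SD, in both replicate runs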;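 note: 0% = DMSO wells with no growth and 100% = 10 µM 1-NA-PP1 with full growth; RAM network block rescues cells from 5-FOA so hits raise OD615 growth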). The note with it: S. cerevisiae dse1pr::URA3 5-FOA growth, OD615, 2 d; at 10 µM; stronger effect = higher value; strain carries analog-sensitive mutant Cbk1 kinase.
The nature of experiment [15]: RAM signaling pathway blockade in yeast – S. cerevisiae, Pdr1DBD-CYC8 efflux-inhibited sensitized strain, primary screen (AID 1298;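 active = RAM network inhibition above 8.4% in each of two replicates, 3 SD over the compound average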;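 note: 0% = DMSO untreated cells without growth and 100% = 10 µM 1-NA-PP1 full growth; higher means more yeast growth rescued from 5-FOA killing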). The note with it: S. cerevisiae cbk1-as DSE1-URA3 strain, 5-FOA growth OD615, 2 d; at 50 µM; stronger effect = higher value.
Setting [16] is: H69AR cells + 2 uM doxorubicin, measured here: viability with 2 uM doxorubicin, stronger effect = lower value.
Setting [17] is: H69AR cells, compound alone cytotoxicity.

Each structure is given as a SMILES string. Results filed as inconclusive are left out. Active and inactive are the calls of the source.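 Rule for the calls, unless noted: active = viability at or below 30% in both replicate assays; inconclusive = viability at or below 30% in just one of the two assays; inactive = the rest.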

Receptor tyrosine-protein kinase erbB-2 (Homo sapiens), sequence (P04626 whole entry, looked up): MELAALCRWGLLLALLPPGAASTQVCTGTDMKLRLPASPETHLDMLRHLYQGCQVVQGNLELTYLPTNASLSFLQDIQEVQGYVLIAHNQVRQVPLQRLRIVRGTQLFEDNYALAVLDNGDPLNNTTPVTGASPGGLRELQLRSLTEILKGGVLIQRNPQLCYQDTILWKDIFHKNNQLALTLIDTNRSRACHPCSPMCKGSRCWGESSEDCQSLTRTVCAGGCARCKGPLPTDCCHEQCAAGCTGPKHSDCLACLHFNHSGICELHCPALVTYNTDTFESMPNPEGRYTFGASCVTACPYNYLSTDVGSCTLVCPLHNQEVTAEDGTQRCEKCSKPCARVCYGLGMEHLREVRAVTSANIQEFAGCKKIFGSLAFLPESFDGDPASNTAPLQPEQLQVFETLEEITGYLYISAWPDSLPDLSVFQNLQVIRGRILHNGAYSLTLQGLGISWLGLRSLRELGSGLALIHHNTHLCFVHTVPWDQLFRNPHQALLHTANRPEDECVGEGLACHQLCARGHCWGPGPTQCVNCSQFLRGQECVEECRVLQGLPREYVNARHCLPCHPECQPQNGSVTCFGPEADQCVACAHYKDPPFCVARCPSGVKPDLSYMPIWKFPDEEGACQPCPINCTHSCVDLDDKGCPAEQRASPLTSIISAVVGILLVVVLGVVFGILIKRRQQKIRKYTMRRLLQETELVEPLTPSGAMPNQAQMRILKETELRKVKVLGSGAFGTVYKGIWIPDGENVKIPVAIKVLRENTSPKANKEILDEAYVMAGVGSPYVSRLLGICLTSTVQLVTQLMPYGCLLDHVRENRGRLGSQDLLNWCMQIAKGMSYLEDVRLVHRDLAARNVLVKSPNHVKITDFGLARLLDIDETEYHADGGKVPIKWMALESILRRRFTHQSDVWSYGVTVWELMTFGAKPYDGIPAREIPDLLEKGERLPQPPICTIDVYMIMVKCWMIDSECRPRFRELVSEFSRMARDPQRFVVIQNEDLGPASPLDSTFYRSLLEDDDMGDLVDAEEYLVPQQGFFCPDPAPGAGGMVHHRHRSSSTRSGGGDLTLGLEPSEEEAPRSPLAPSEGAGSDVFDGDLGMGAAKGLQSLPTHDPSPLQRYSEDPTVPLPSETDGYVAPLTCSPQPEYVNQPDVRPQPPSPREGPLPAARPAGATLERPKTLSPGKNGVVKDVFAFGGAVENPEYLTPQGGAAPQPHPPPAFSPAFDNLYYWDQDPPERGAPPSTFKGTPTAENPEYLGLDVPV

On to `CN(CC(=O)N1CCCCC1)S(=O)(=O)c1cccc2cccnc12`, for which the viability in [1] was 99%; in [3], 99% (inactive); in experiment [4] it was 91.5% (inactive); in experiment [5], 97.5% (inactive); in experiment [6] (setting [16]) it was 95.8%; in [6] (setting [17]) it was 97.5%. Moreover, the results for the viability in experiment [12] and in [13] were 94.6% (inactive) and 94.7% (inactive), respectively. The Her2 level in [2] was 104% (inactive). For the same compound, in [6] (H69AR cells + 2 uM doxorubicin), the differential viability (reversal) is 1.62% (inactive). The inhibition in [7] is -0.4% (inactive); in experiment [8], -1.8% (inactive); in experiment [14], 0.26% (inactive). The growth inhibition was -4.94% (inactive) in experiment [9] and 9.9% (inactive) in [10]. The viability increase in experiment [11] was -2.03% (inactive). Besides, the RAM network inhibition in experiment [15] is 1.14% (inactive).
With `CCCOc1ccc2ccccc2c1/C=N/n1cnnc1`, the viability in experiment [1] was 93%; in experiment [3], 93% (inactive); in [4] it was 66.7% (inactive); in [5], 72.3% (inactive); in experiment [6] (setting [16]) it was 69.2%; in experiment [6] (setting [17]), 72.3%. For the same compound, the viability is 92.4% (inactive) in experiment [12] and 80.9% (inactive) in [13]. For the same compound, in experiment [2], the Her2 level was 91% (inactive). In addition, the differential viability (reversal) in experiment [6] (H69AR cells + 2 uM doxorubicin) was 3.08% (inactive). For the same compound, the inhibition in experiment [7] was -3.08% (inactive); in experiment [8], 2.67% (inactive); in [14], -0.575% (inactive). Further, the results for the growth inhibition in [9] and in [10] were -0.81% (inactive) and 6.62% (inactive), respectively. Moreover, in experiment [11], the viability increase was -5.76% (inactive). Besides, the RAM network inhibition in experiment [15] is -1.74% (inactive).
Turning to `COc1cccc(-c2nc(CS(=O)(=O)CC(=O)NCc3ccc(Cl)cc3)c(C)o2)c1`, the viability was 72.5% in experiment [1]; 72.5% (inactive) in [3]; 42.8% (inactive) in [4]; 87.9% (inactive) in experiment [5]; 77.8% in experiment [6] (setting [16]); 87.9% in experiment [6] (setting [17]). Also, the viability is 87.1% (inactive) in experiment [12] and 89.3% (inactive) in experiment [13]. The Her2 level in [2] is 71% (inactive). In experiment [6] (H69AR cells + 2 uM doxorubicin), the differential viability (reversal) was 10.1% (inactive). Also, the inhibition is 0.4% (inactive) in experiment [7], -2.3% (inactive) in experiment [8] and 2.36% (inactive) in experiment [14]. The growth inhibition in experiment [9] is -8.85% (inactive); in [10], -2.68% (inactive). The viability increase in experiment [11] was -3.55% (inactive). Besides, in experiment [15], the RAM network inhibition was 5.41% (inactive).
On to `COc1ccc(C(C)N2CC34C=CC(O3)C(C(=O)OCC(C)C)C4C2=O)cc1` (stereo not given), for which the viability in [1] was 103%; in [3], 103% (inactive); in experiment [4], 97.2% (inactive); in experiment [5] it was 85.1% (inactive); in experiment [6] (setting [16]), 81.9%; in [6] (setting [17]) it was 85.1%. Also, the viability in experiment [12] is 103% (inactive); in experiment [13], 88.5% (inactive). The Her2 level in [2] was 89.5% (inactive). Besides, the differential viability (reversal) in experiment [6] (H69AR cells + 2 uM doxorubicin) was 3.22% (inactive). Also, the inhibition was -4.27% (inactive) in [7], -2.33% (inactive) in [8] and 1.82% (inactive) in experiment [14]. In addition, the growth inhibition is -0.88% (inactive) in experiment [9] and -7.06% (inactive) in experiment [10]. For the same compound, the viability increase in experiment [11] was -2.51% (inactive). Besides, the RAM network inhibition in [15] was 4.69% (inactive).
Consider `CN(CCNS(=O)(=O)c1ccc2c(c1)oc(=O)n2C)Cc1ccccc1`, for which the viability in experiment [1] is 86%; in experiment [3], 86% (inactive); in experiment [4] it was 90.7% (inactive); in [5], 98.1% (inactive); in experiment [6] (setting [16]) it was 87.9%; in experiment [6] (setting [17]), 98.1%. Also, the viability in experiment [12] is 97.5% (inactive); in experiment [13] it was 90.2% (inactive). Also, the Her2 level in experiment [2] is 99% (inactive). Further, the differential viability (reversal) in experiment [6] (H69AR cells + 2 uM doxorubicin) was 10.2% (inactive). Also, the inhibition in [7] was -2.95% (inactive); in experiment [8], -2.33% (inactive); in experiment [14], 2.44% (inactive). Moreover, the growth inhibition is -2.83% (inactive) in experiment [9] and 5.57% (inactive) in experiment [10]. Also, the viability increase in experiment [11] is -1.52% (inactive). In experiment [15], the RAM network inhibition was 4.66% (inactive).

For orientation: viability means a read-out of living cells in per cent, often relative to untreated cells. Usually inhibition stands for the change of the read-out against control, counted positive when it falls.
